Assay results reported in PubChem BioAssay.
Activity calls are given as the source filed them. Unless noted, the rule behind the calls is not given here.

How the values were obtained:
[1] = HepG2 liver cancer cell viability effects, profiling panel, resazurin fluorescence, 24 h, PK04 Diversity Set (AID 1172); settings: higher = more signal; note: test concentration not given here
[2] = basal S. cerevisiae growth modulation, no modifier, primary screen, OD600, strain BY4716, 24 h, basal condition (AID 1173); settings: OD600, 24 h, higher = more signal, called active from +8 up or from −8 down
[3] = MM1S myeloma cell viability, profiling panel, resazurin fluorescence, basal, 24 h, PK04 Diversity Set (AID 1174); settings: higher = more signal, called active from +8 up or from −8 down;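 note: MM1S multiple myeloma cell line; test concentration not given here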
[4] = molecular target: Dihydroorotate dehydrogenase (quinone), mitochondrial (Plasmodium falciparum (isolate 3D7)) (UniProt Q08210); assay: PfDHODH enzyme inhibitors, primary screen, biochemical, C-terminal His tag, absorbance 600 nm (AID 1175); settings: DCIP absorbance 600 nm, higher = more signal, called active from +8 up or from −8 down;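 note: recombinant parasite enzyme with a five histidine tag at its C terminus; test concentration not given here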
Sequence of Dihydroorotate dehydrogenase (quinone), mitochondrial (Plasmodium falciparum (isolate 3D7)) (Q08210 whole entry, looked up): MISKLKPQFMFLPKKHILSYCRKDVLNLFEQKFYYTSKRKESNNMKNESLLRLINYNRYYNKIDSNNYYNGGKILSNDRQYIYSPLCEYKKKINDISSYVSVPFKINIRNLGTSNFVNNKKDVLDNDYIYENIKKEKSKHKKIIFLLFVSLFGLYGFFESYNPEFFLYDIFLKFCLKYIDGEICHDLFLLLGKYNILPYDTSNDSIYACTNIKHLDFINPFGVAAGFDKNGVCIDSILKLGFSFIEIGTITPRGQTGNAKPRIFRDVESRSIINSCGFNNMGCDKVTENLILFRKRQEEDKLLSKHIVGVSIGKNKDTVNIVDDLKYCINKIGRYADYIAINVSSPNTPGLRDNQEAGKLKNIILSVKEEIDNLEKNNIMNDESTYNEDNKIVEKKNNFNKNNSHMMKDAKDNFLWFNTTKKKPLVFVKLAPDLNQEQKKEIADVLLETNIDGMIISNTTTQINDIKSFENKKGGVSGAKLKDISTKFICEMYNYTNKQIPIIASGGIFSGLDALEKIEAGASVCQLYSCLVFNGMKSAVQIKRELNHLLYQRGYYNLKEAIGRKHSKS

[5] = P. aeruginosa biofilm formation inhibitors, primary screen, strain PAO1, LB-PBS medium, absorbance 600 nm (AID 1176); note: test concentration not given here; settings: P. aeruginosa PAO1 growth/biofilm, A600, 12 h; higher = more signal
[6] = S. cerevisiae RM11-1a growth modifiers, primary screen, strain RM11-1a, OD600, basal, 24 h (AID 1177); settings: OD600, 24 h, higher = more signal, called active from +8 up or from −8 down;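 note: cultures grown under basal conditions with no added stressor; test concentration not given here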
[7] = E. coli acrAB mutant growth effects, primary screen, E. coli filamentation inducers, strain DRC39, OD650, 24 h (AID 1178); settings: higher = more signal, called active from +8 up or from −8 down;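 note: growth measured as culture turbidity by optical density at 650 nm; test concentration not given here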
[8] = E. coli acrAB mutant growth effects, primary screen, E. coli filamentation inducers, strain DRC39, OD650, 48 h (AID 1179);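 note: screen aims at cell division blockers that make cells filament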; settings: E. coli DRC39 delta-acrAB growth, higher = more signal, called active from +8 up or from −8 down
[9] = RPMI8226 myeloma cell viability, profiling panel, resazurin fluorescence, basal, 24 h, PK04 Diversity Set (AID 1180); settings: higher = more signal;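 note: RPMI8826 multiple myeloma cell line at 5000 cells per well; test concentration not given here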
[10] = molecular target: E3 ubiquitin-protein ligase XIAP (Homo sapiens) (UniProt P98170); assay: XIAP binders, primary screen, biophysical, small-molecule microarray, fluorescence 635 nm (AID 1181); settings: small-molecule microarray binding, higher = more signal;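 note: score merges 667 nm emission and signal to noise over triplicate slides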
Sequence of E3 ubiquitin-protein ligase XIAP (Homo sapiens) (P98170 whole entry, looked up): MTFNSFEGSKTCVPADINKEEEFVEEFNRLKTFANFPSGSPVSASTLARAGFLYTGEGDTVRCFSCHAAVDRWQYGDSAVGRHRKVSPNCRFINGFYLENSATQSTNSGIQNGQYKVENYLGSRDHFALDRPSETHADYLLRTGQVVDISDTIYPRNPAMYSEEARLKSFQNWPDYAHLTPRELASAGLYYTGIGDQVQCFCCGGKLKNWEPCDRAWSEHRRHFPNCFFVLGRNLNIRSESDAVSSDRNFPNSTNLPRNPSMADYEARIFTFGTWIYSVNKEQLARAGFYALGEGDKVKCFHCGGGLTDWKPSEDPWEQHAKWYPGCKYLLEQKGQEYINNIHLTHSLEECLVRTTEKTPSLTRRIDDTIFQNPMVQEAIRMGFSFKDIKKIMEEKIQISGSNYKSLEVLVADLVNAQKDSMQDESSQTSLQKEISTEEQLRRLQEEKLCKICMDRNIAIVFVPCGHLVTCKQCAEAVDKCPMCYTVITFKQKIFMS

| SMILES | z-score [1] | z-score [2] | z-score [3] | composite z-score [4] | z-score [5] | z-score [6] | z-score [7] | z-score [8] | z-score [9] | composite z-score [10] |
| --- | --- | --- | --- | --- | --- | --- | --- | --- | --- | --- |
| CC(C)NC(=O)[C@@]1(c2ccc([N+](=O)[O-])cc2)CC(=O)N(CC23CC4CC(CC(C4)C2)C3)[C@@H]1c1ccc(CO)cc1I | -3.37 | -0.722 (inactive) | -4.2 (inactive) | -0.304 (inactive) | 0.761 (inactive) | 0.835 (inactive) | -0.398 (inactive) | -0.226 (inactive) | -4.86 | 0.0178 |
| COC(=O)C1=CCC(c2cccc(Cl)c2)O1 (stereo not given) | -0.0749 | -3.58 (inactive) | -0.232 (inactive) | -0.861 (inactive) | 0.216 (inactive) | -0.695 (inactive) | -0.0684 (inactive) | -0.0113 (inactive) | -0.646 | -0.0962 |
| CC(C)NC(=O)[C@@]1(C)c2ccccc2C(=O)N(Cc2cc(F)cc(C(F)(F)F)c2)[C@H]1c1ccc(CO)cc1 | -0.0499 | 0.118 (inactive) | 0.0847 (inactive) | 0.0724 (inactive) | 0.897 (inactive) | -0.0826 (inactive) | -0.0821 (inactive) | -0.043 (inactive) | -0.744 | -0.157 |
| COC(=O)[C@@H]1CCCN1C(=O)[C@@H](C)CO | -0.337 | -1.06 (inactive) | -0.379 (inactive) | -2.93 (inactive) | 0.0372 (inactive) | -0.213 (inactive) | -1.47 (inactive) | -2.18 (inactive) | -0.376 | -0.0415 |
| O=C(CS)NCCCCCNC(=O)[C@@H]1C[C@@H]2C(=O)N[C@@H](Cc3ccccc3)C(=O)N2[C@@H]1c1ccc(O)cc1 | -0.204 | -0.391 (inactive) | 0.0755 (inactive) | 0.0126 (inactive) | -0.0338 (inactive) | 0.349 (inactive) | 0.411 (inactive) | 0.904 (inactive) | 0.252 | -0.0282 |
| CCOC(=O)NN=C1C[C@@H](O)[C@@H](O)[C@@H]2[C@@H]3C(=O)N(C(C)(C)C)C(=O)[C@@H]3CC[C@@H]12 | -0.119 | 0.381 (inactive) | -0.387 (inactive) | 0.0062 (inactive) | -0.495 (inactive) | -1.23 (inactive) | -0.654 (inactive) | -0.0961 (inactive) | -0.559 | 0.167 |
| CCN1C(=O)[C@H]2[C@H]3[C@H](O)[C@H](O)CC(=NOC[C@@H](C)[C@H](OCc4ccccc4)C(C)C)[C@@H]3CC[C@H]2C1=O | -0.725 | -4.63 (inactive) | -0.959 (inactive) | -0.613 (inactive) | 0.0525 (inactive) | -0.134 (inactive) | 1.03 (inactive) | 0.992 (inactive) | -0.989 | -0.0599 |
| C#CCCCON=C1C[C@@H](O)[C@@H](O)[C@@H]2[C@@H]3C(=O)N(CCC(=O)OCC)C(=O)[C@@H]3CC[C@@H]12 | -0.0517 | -0.395 (inactive) | -1.01 (inactive) | 0.175 (inactive) | -0.0485 (inactive) | -0.538 (inactive) | 0.122 (inactive) | 0.529 (inactive) | -0.739 | -0.212 |
| COC(=O)[C@@]1(Cc2ccc(F)cc2)[C@@H]2C(=CC(=O)[C@H]2CC(=O)C(=O)N(C)C)CN1C(=O)c1ccccc1 | -1.46 | 1.69 (inactive) | -2.73 (inactive) | 0.354 (inactive) | 0.784 (inactive) | 1.38 (inactive) | -0.0125 (inactive) | 0.0104 (inactive) | -2.94 | -0.174 |
| CCN1C(=O)[C@H]2[C@H]3[C@H](O)[C@H](O)CC(=NOCc4ccccc4)[C@@H]3CC[C@H]2C1=O | -0.113 | -1.73 (inactive) | -2.61 (inactive) | -2.05 (inactive) | 0.659 (inactive) | -2.27 (inactive) | -0.717 (inactive) | -0.353 (inactive) | -1.89 | -0.0302 |
| COC(=O)[C@@]1(Cc2ccc(OC)cc2)[C@H]2c3cc(C(=O)N4CCCC4)n(Cc4cc(F)c(F)c(F)c4)c3C[C@H]2CN1C(=O)c1ccccc1 | 0.0559 | 1.35 (inactive) | -2.23 (inactive) | 0.13 (inactive) | 1.03 (inactive) | 0.0628 (inactive) | -0.824 (inactive) | -0.254 (inactive) | -3.1 | 0.25 |
| CCOC(=O)[C@H](Cc1ccccc1)NC(=O)CCC1CC(OC(=O)NCc2ccc3c(c2)OCO3)CC2(CCCC(COC(=O)NCC(c3ccccc3)c3ccccc3)O2)O1 (stereo not given in full) | 0.56 | -1.14 (inactive) | 0.328 (inactive) | -0.219 (inactive) | 0.405 (inactive) | 0.445 (inactive) | 0.816 (inactive) | 0.381 (inactive) | 0.909 | -0.0351 |
| CCOC(=O)C1=CC[C@H]2C(=O)N(CC)C(=O)[C@@H]12 | 0.507 | 1.31 (inactive) | 0.293 (inactive) | 0.467 (inactive) | 0.0236 (inactive) | 1.38 (inactive) | -0.0583 (inactive) | -0.196 (inactive) | 0.667 | -0.311 |
| Cc1ccc(F)cc1S(=O)(=O)N[C@@H]1CCN(Cc2ccc(CC(C)C)cc2)C1 | -0.367 | -17.2 (active) | -0.653 (inactive) | -0.687 (inactive) | 0.294 (inactive) | -14.5 (active) | -20.3 (active) | -17.4 (active) | -1.89 | -0.106 |
| [N-]=[N+]=NCc1ccccc1[C@@H]1OC(c2ccc(OCCCO)cc2)=N[C@]1(Cc1ccccc1)C(=O)N1CCOCC1 | -0.85 | -0.833 (inactive) | -1.15 (inactive) | -0.0859 (inactive) | -0.208 (inactive) | 0.165 (inactive) | 0.559 (inactive) | 0.917 (inactive) | -0.425 | 0.113 |
| O=C1CCCC=C1C(O)CCOCc1ccccc1 (stereo not given) | 0.123 | -1.76 (inactive) | -0.43 (inactive) | -0.0462 (inactive) | 0.602 (inactive) | -0.735 (inactive) | -0.88 (inactive) | -1.74 (inactive) | 0.104 | -0.0525 |
| CC(=O)O[C@H]1C2=C(C(=O)[C@@H]3O[C@@H]31)[C@H]1C(C)O[C@@H]2[C@@]23C(=O)[C@@H]4O[C@@H]4[C@@H](O)C2=CO[C@H](C)[C@@H]13 (stereo not given in full) | 0.0072 | 0.174 (inactive) | -1.01 (inactive) | -0.0495 (inactive) | -0.0812 (inactive) | -0.2 (inactive) | 0.223 (inactive) | 0.186 (inactive) | -1.12 | -0.0454 |
| COC(=O)CC1OC1[C@H](C)[C@@H](OC)C(C)C (stereo not given in full) | -0.863 | -4.59 (inactive) | -1.91 (inactive) | -3.39 (inactive) | 0.699 (inactive) | 0.748 (inactive) | 0.487 (inactive) | 0.293 (inactive) | -1.43 | -0.313 |
| COCCCNC(=O)[C@]1(Cc2ccccc2)N=C(c2ccc(OCCCO)cc2)O[C@@H]1c1ccccc1 | 0.754 | -0.706 (inactive) | 0.325 (inactive) | -0.0882 (inactive) | 0.494 (inactive) | -0.499 (inactive) | 0.156 (inactive) | -1.11 (inactive) | 0.778 | -0.0118 |
| O=C1NC(=O)C2C1C=CC(C(O)Cc1ccccc1)N2Nc1ccccn1 (stereo not given) | -0.507 | 0.424 (inactive) | -0.164 (inactive) | 0.195 (inactive) | -0.118 (inactive) | -0.979 (inactive) | 0.374 (inactive) | 1.42 (inactive) | -0.448 | -0.136 |
| COc1cccc([C@H]2Oc3ccc(OC)cc3C(=NOC(C)CN3CCCc4nc(C)c(C)cc43)[C@@H]2O)c1 (stereo not given in full) | -0.948 | -0.872 (inactive) | -0.944 (inactive) | 0.956 (inactive) | -0.136 (inactive) | -0.168 (inactive) | -0.0128 (inactive) | -0.565 (inactive) | -0.948 | 0.271 |
| N#Cc1ccc(NN2C(C(O)c3cc(C(F)(F)F)cc(C(F)(F)F)c3)C=CC3C(=O)N(c4ccccc4)C(=O)C32)cc1 (stereo not given) | -1.75 | -0.102 (inactive) | -0.758 (inactive) | 0.678 (inactive) | 1.14 (inactive) | -0.0165 (inactive) | -1.55 (inactive) | -0.56 (inactive) | -0.409 | 0.0239 |
| CC(C)[Si]1(C(C)C)O[C@@H](c2ccccc2)c2cc(C3CC3)nc(-c3ccccc3)c21 | 0.972 | 0.0055 (inactive) | 0.656 (inactive) | 0.45 (inactive) | 0.632 (inactive) | -0.403 (inactive) | -0.281 (inactive) | -0.785 (inactive) | 0.21 | 0.0785 |
| O=C1[C@H]2[C@H]3[C@H](O)[C@H](O)CC(=NO[C@@H]4O[C@H](CO)[C@@H](O)[C@H](O)[C@H]4O)[C@@H]3CC[C@H]2C(=O)N1Cc1ccc2c(c1)OCO2 | -0.191 | -0.387 (inactive) | 0.0622 (inactive) | 0.0922 (inactive) | -0.389 (inactive) | -0.558 (inactive) | -0.494 (inactive) | -0.136 (inactive) | 0.36 | -0.0552 |
| CCOC(=O)NN=C1C[C@@H](O)[C@@H](O)[C@@H]2[C@@H]3C(=O)N(CC)C(=O)[C@@H]3CC[C@@H]12 | -0.0886 | 0.398 (inactive) | -0.621 (inactive) | -0.538 (inactive) | -0.331 (inactive) | -0.823 (inactive) | -0.145 (inactive) | -0.325 (inactive) | -0.423 | -0.105 |
| C[C@@H]1CC[C@H]2C(=O)O[C@H](COc3ccc(C(C)(C)C)cc3)CN2[C@H]1c1ccc(Br)cc1 | 0.182 | 0.789 (inactive) | 0.837 (inactive) | 0.702 (inactive) | 0.18 (inactive) | 1.71 (inactive) | -0.474 (inactive) | -0.438 (inactive) | 1.12 | -0.0118 |
